According to PubChem BioAssay AID1159506 (National Center for Advancing Translational Sciences (NCATS), 2015):
Whole data set: some 59,000 sequences, median the read-out near -0.00055, cut for the lowest 2% near -2. Many of the other results were omitted from the sample, so the lowest values are more common in it than they were.

Experiment: Identification of proteins required for the processing of the EWS-FLI1 nascent transcript;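 also: robust z of luciferase light less the median z of siRNAs with the same seed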
Conditions: TC32 Ewing sarcoma NR0B1-luc vs CMV-luc (EWS-FLI1 target promoter against control promoter), 48 h; screened at 20 nM (by protocol)
Procedure, shortened: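 Parallel TC32-NR0B1-luc and TC32-CMV-luc reverse transfections with 20 nM siRNA in RPMI-1640/10% FBS, luciferase measured 48 h later. Seed-adjusted z-scores from normalized, z-score-MAD transformed data; AllStars negative and siGL4 controls on each plate.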

Point of comparison: UAUAUUGCUCGGUCAAGUC against RBM4, seed-corrected z-score -0.89. Against it:
- UCGGUGUAAGGUGUCCAUG against POU2AF1 — higher, -0.0736
- UUCUUUCCAAACGCAAGAU against RPRML — lower, -2.78
- AACUUGGUAGCGGCUUUGG against CDHR1 — higher, -0.12
- AAACACGUAGGGCACAUUC against SNU13 — lower, -5.96
- AAUGGAAAUAUUCUCGACC against CNRIP1 — higher, -0.303
- UCACAGAGCAGAUGGGUUC against PTPN7 — higher, -0.424
- UUAAGUCUAGGGCAAAUUC against OGFOD1 — higher, 0.0394
- UUACCUGCAGAAACCUUCU against MUC1 — lower, -2.32
- AAUCUUCUUGUCCUGACUC against PHPT1 — lower, -0.987
- AAAUAGGCAAGGAAUCUUG against LARP1BP1 — lower, -1.48
- AAUGUUGUCAUAGCCGAUG against PSTPIP2 — lower, -0.92
- UACGUGUUGAUUUGUCAGC against ANKZF1 — higher, 0.382
- UCCAUUUCAGGAGCUACGC against OTULIN — lower, -2.32
- UGCUAAAAUAGUCGCAUCC against LOC727919 — higher, -0.265
- AUACCUGCAGUGAACAUUU against ECH1 — lower, -3.28
- UACUGACUCCUUGUAUGCC against CSTF2T — higher, 0.0375
- UGUCAAACUGGUGCUGUUG against NAGLU — higher, -0.208
- AAUGUAAGGCCUUAAAUCG against MRPS27 — higher, 0.696
- UUCUUUCACGCUUAGUUUC against LOC729978 — higher, 0.995
- AAAAUUUCAUCCAUCAAUC against NUS1 — higher, 0.0341
- UCUUCGUCCACAUUGGUUC against EPG5 — lower, -11.6
- UUCUAUACCCAGUACAUGG against ZNF112 — higher, 1.1
- UGUUAUAGAAUGACGCACC against DNAH11 — higher, -0.639
- AAAGCGAAGAGGUCUAGGC against PASK — higher, 0.632
- UCCAGGUCUAGAACUUGCG against DACH1 — higher, -0.158
- AAGUCGAUCCAUAACAAUC against AK9 — higher, 0.17
- AACCAUACUACAGUCAAUC against TIMM17A — higher, 0.0529
- UCAUCUAAAAUCUCGGUAG against POLE — lower, -2.51
- UCAUAUACAGCAAACGGGC against RHOJ — higher, -0.695
- ACUGUUGUCACUGCGGUGG against GPR20 — higher, -0.419
- UAAUUUCAGAGUAUGUCCG against PCDHAC2 — higher, -0.214
- UGGGUAGUUAGACUUGAUC against ZNF160 — lower, -2.52
- UACCUAUUUAGCAUAUUGG against GRIN2B — higher, 1.13
- UUGGAUCCAGUUGAUAACG against EPCAM — higher, 0.867
- UGAGUUACAGGGACCGAAG against LINC00944 — higher, -0.148
- AGCUUGAGAAUUUACUUGG against HIST1H2BL — lower, -2.21
